In PubChem BioAssay:
Activity calls are given as the source filed them.

Tests used:
[1] = tested on: Plasmodium falciparum Sir2 (PF13_0152, Sir2A); assay: pfSir2 binders on small-molecule microarrays, primary screen, biochemical, small-molecule microarray, 635 nm fluorescence (AID 1098); conditions: small-molecule microarray binding, fluorescence 635 nm; higher = more signal;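 also: score merges spot fluorescence intensity with its signal-to-noise ratio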
[2] = small-molecule microarray binders of probe aDKK1, primary screen, biochemical, biotinylated probe, 635/667 nm fluorescence (AID 1099); conditions: higher = more signal;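 also: score merges 667nm spot fluorescence with signal to noise across triplicate slides; reference of the scale not given here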
[3] = small-molecule microarray binders of probe aCHRDL2, primary screen, biochemical, biotinylated probe, 635/667 nm fluorescence (AID 1100); conditions: higher = more signal
[4] = splicing luciferase reporter signal modulators, primary screen, spliceosome inhibition project, cell-based, HEK293, splice +/- reporter (AID 1101); conditions: luminescence, 24 h, higher = more signal, called active from +8 up or from −8 down;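 also: HEK293 cells carrying a splicing-competent luciferase reporter gene; test concentration not given here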
[5] = biological target: Fibroblast growth factor 10 (Homo sapiens) (UniProt O15520); assay: FGF10 binders on small-molecule microarrays, primary screen, biochemical, small-molecule microarray, 635 nm fluorescence (AID 1102); conditions: FGF10 binding, fluorescence 635 nm, higher = more signal
Fibroblast growth factor 10 (Homo sapiens), sequence (O15520 whole entry, looked up): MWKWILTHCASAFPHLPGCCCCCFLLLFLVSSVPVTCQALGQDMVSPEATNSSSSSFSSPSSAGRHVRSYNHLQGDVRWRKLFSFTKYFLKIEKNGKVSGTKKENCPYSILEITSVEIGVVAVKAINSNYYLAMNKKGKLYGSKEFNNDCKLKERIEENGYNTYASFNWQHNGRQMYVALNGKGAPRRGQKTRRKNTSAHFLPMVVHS

[6] = tested on: glycogen synthase kinase-3 (GSK3A per assay name; protocol says GSK3B); assay: GSK3 binders on small-molecule microarrays, primary screen, biochemical, small-molecule microarray, 635 nm fluorescence, GSK3A (AID 1103); conditions: small-molecule microarray binding, fluorescence 635 nm; higher = more signal; also: the record names both GSK3A and GSK3B
[7] = biological target: Epidermal growth factor receptor (Homo sapiens) (UniProt P00533); assay: EGFR binders on small-molecule microarrays, primary screen, biochemical, small-molecule microarray, 635 nm fluorescence (AID 1104); conditions: EGFR binding, higher = more signal;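 also: score merges 667 nm emission intensity with spot signal to noise over triplicate slides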
Epidermal growth factor receptor (Homo sapiens), sequence (P00533 whole entry, looked up): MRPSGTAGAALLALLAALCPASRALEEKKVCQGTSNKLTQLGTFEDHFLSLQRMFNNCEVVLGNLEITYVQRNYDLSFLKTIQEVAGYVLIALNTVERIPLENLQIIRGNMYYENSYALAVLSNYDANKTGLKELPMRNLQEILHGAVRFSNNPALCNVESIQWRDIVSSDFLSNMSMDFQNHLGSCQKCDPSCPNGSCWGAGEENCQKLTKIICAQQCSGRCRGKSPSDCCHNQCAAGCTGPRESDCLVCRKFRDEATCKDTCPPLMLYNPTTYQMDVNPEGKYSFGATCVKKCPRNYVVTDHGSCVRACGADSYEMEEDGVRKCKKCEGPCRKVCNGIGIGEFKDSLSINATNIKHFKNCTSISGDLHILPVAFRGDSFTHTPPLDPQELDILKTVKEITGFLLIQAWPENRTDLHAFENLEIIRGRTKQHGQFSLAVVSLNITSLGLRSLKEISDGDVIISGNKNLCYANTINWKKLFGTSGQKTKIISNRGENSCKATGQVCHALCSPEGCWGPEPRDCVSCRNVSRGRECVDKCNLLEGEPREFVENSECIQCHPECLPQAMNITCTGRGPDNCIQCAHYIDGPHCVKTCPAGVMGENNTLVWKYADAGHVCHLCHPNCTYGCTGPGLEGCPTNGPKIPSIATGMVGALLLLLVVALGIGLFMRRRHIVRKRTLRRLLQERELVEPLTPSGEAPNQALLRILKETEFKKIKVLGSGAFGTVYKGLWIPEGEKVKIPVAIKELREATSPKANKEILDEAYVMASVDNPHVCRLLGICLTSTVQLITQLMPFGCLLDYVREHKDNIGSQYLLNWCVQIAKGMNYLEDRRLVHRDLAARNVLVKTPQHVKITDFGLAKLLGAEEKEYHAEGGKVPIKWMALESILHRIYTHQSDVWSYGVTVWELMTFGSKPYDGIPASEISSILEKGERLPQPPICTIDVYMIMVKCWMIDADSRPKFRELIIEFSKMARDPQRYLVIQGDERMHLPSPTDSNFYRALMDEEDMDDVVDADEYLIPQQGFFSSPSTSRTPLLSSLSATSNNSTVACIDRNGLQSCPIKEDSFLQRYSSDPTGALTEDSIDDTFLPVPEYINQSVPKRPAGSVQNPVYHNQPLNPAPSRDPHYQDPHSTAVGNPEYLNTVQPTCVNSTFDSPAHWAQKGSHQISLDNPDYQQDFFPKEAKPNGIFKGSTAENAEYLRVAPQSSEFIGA

[8] = biological target: Follistatin-related protein 3 (Homo sapiens) (UniProt O95633); assay: FSTL3 binders on small-molecule microarrays, primary screen, biochemical, small-molecule microarray, 635 nm fluorescence (AID 1105); conditions: FSTL3 binding, higher = more signal;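 also: score merges emission near 667 nm and signal to noise per printed spot across three slides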
Follistatin-related protein 3 (Homo sapiens), sequence (O95633 whole entry, looked up): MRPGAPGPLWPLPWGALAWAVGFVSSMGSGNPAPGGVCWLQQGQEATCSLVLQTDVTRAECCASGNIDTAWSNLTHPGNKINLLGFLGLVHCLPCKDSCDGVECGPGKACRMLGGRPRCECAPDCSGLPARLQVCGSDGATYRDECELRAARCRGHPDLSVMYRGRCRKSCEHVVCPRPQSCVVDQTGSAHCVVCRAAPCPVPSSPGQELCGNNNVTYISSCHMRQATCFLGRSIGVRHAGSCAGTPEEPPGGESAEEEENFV

[9] = biological target: Dickkopf-related protein 1 (Homo sapiens) (UniProt O94907); assay: DKK1 binders on small-molecule microarrays, primary screen, biochemical, small-molecule microarray, 635 nm fluorescence scan (AID 1106); conditions: DKK1 binding, higher = more signal;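 also: score merges emission near 667 nm with signal to noise over three replicate slides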
Dickkopf-related protein 1 (Homo sapiens), sequence (O94907 whole entry, looked up): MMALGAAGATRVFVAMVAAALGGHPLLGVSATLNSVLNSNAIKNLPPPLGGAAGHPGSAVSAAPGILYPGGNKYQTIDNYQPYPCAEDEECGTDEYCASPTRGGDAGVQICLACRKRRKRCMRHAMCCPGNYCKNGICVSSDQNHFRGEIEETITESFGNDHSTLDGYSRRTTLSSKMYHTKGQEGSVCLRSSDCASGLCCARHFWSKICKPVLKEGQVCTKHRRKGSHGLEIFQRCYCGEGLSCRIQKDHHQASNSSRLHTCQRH

[10] = tested on: Inhibin beta A chain (activin A); assay: INHBA (activin A) binders on microarrays, primary screen, biochemical, small-molecule microarray, 635 nm fluorescence scan (AID 1107); conditions: small-molecule microarray binding, higher = more signal;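 also: mouse activin A protein probed at 4.33 µg/mL on printed slides; score merges bound-protein fluorescence near 667 nm with spot signal-to-noise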

Row | Structure (SMILES) | composite z-score [1] | composite z-score [2] | composite z-score [3] | z-score [4] | composite z-score [5] | composite z-score [6] | composite z-score [7] | composite z-score [8] | composite z-score [9] | composite z-score [10]
1 | CC(C)(C)OC(=O)CC[C@]1(C(=O)O)COC(c2ccc(OCCCO)cc2)=N1 | 0.337 | 0.768 | 0.553 | 0.14 (inactive) | -0.577 | -0.69 | -0.609 | -1.2 | -1.51 | 0.469
2 | CCCCCCCCCCC(O)C1C=CC2C(=O)NC(=O)C2N1Nc1ccccn1 (stereo not given) | 1.07 | 0.482 | 0.883 | 0.447 (inactive) | -0.649 | -0.811 | -0.689 | -0.448 | -0.765 | 0.997
3 | COC(=O)c1ccc(OC)c(/C=C\CC(CCc2ccccc2)OC(=O)c2ccncc2)c1 (stereo not given) | -0.734 | -0.264 | 0.705 | -0.387 (inactive) | 0.253 | -0.453 | 0.651 | 1.37 | 0.697 | 1.81
4 | COc1ccc([Si](C)(C)[C@H]2[C@H](CC(=O)N3CCC[C@H]3CO)O[C@@]3(C(=O)N(Cc4ccc(N5C(=O)c6cccc7cccc5c67)cc4)c4ccccc43)[C@@H]2C)cc1 | 1.4 | 0.184 | 0.0075 | -1.17 (inactive) | 0.651 | 1.2 | 0.6 | 1.35 | 0.736 | 0.4
5 | CO[C@H]1O[C@H](CO)[C@@H](OC(=O)Nc2ccc(C(F)(F)F)cc2)[C@H](OC(=O)Nc2ccccc2)[C@H]1OC(=O)Nc1ccccc1 | 1.61 | 0.995 | 0.832 | -0.624 (inactive) | 1.33 | 1.33 | 0.375 | 1.2 | 0.0148 | 0.0729
6 | Cc1ccc(S[C@]2(C(=O)NCc3ccccc3)CC(=O)N(C3Cc4ccccc4C3)[C@@H]2c2ccc(CO)cc2I)cc1 | 0.976 | 0.699 | 0.995 | -1.83 (inactive) | -0.699 | -0.488 | -0.807 | -0.645 | -1.13 | 0.889
7 | COc1cc(C(O)C2C=CC3C(=O)N(C)C(=O)C3N2NC(=O)OC(C)(C)C)cc(OC)c1OC (stereo not given) | 1.27 | 1.2 | 0.739 | 1.21 (inactive) | 0.447 | 0.833 | 0.189 | 0.234 | -0.076 | 0.442
8 | COC(=O)[C@@]1(Cc2ccc(OC)cc2)[C@H]2c3cc(C(=O)N(C)C)n(Cc4cc(F)c(F)c(F)c4)c3C[C@H]2CN1C(=O)c1ccccc1 | 0.85 | 1.59 | 1.03 | -2.2 (inactive) | 0.519 | 1.02 | 0.261 | 0.745 | -0.958 | 0.882
